From PubChem BioAssay AID1527 (The Scripps Research Institute Molecular Screening Center, 2009)
Out of some 290,000 compounds screened, about 2,600 (0.9%) were called active.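 The calls were made as follows: active = inhibition above the mean of all tested compounds plus 3 SD, cutoff set per screening run (cut at about 7.5% in these data); inactive = the rest.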 This excerpt belongs to a sample that is enriched for actives.

Each compound was assayed on VIM-2 metallo-beta-lactamase (Pseudomonas aeruginosa) (assay: VIM-2 metallo-beta-lactamase inhibitors, primary screen, biochemical, epi-absorbance readout, Pseudomonas aeruginosa enzyme (AID 1527;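 also: red hydrolysis product quenches plate fluorescence so inhibitors raise well fluorescence; 0% = enzyme with DMSO and 100% = DMSO without enzyme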)). Details: purified VIM-2, nitrocefin hydrolysis, epi-absorbance fluorescence; at 5.6 µM; stronger effect = higher value.

inhibition, active:
Cc1cc2nc3c(=O)n(Cc4ccccc4)c(=O)[nH]c3nc2cc1N 13.2%, CN1CCN(CCCNC(=O)c2cc3c(=O)oc4ccccc4c3s2)CC1 7.83%, CN1CCN(Cc2c(O)ccc3c2oc(=O)c2ccccc23)CC1 12%, Cc1cc(-c2ccc(/C=N/n3cnnc3)o2)c([N+](=O)[O-])cc1C 41.5%, COC(=O)c1c(NC(=O)c2ccc(S(=O)(=O)N3CCOCC3)cc2)sc2c1CCN(C(C)C)C2 60.3%, COc1ccc(Cc2nnc(NS(=O)(=O)Cc3ccccc3)s2)cc1 13.9%, O=C1c2ccccc2C(=O)c2c1cccc2N1CCN(CCO)CC1 8.84%, Cc1cc(=O)oc2cc(OCCC[n+]3ccccc3)ccc12 8.33%, CCN1CCN(CCNC(=O)c2ccc3c(c2)NC(=O)/C(=C\c2ccc(OC)c(OC)c2)S3)CC1 23.2%, CN1C(=O)c2cccc3c(N)ccc(c23)C1=O 50.1%, COc1cccc(C(=O)OCc2cc(=O)oc3c(C)c(C)ccc23)c1OC 8.21%, Cc1nn2c3cc(N4CCOCC4)ccc3nc2c2ccccc12 10.9%, Cc1nc(N=C(N)N)nc2c(C)cccc12 8.56%, Clc1cc(-c2ccc(/C=N/n3cnnc3)o2)ccc1Br 14.1%, NC(=O)C1CCN(C(=O)COc2ccc3c4c(c(=O)oc3c2)CCC4)CC1 14.1%, CCN(CC)CCCNC(=O)c1c(O)c2cc(F)cc3c2n(c1=O)C(C)CC3 (stereo not given) 8.41%

inhibition, inactive:
CCN(CC)CCNc1ccc(Cl)cc1[N+](=O)[O-] 0.16%, CC1CCN(C(=O)c2ccc3c(c2)NC(=O)CN3)CC1 -1.26%, COc1ccccc1N(C)C(=O)c1cc(S(=O)(=O)N2CCc3ccccc32)cn1C -4.13%, C/C(=N\NS(=O)(=O)c1ccc(Br)cc1)c1cccs1 -5.12%, Cn1cnnc1SCc1nnc(-c2ccccc2Br)o1 -0.36%, COc1ccc(CNC(=O)c2cc(C(=O)C3CC3)c[nH]2)cc1 -2.31%, CCn1cc(C(=O)NCCO)c(=O)c2cc(F)c(N3CCN(C)CC3)cc21 1.17%, C/C(N)=C(/C#N)C(=O)COC(=O)C1=NN(c2ccccc2)C(=O)CC1 -2.51%, COc1ccc(-c2cc(C(=O)N(C)Cc3ccc(OC)c(OC)c3OC)c3ccccc3n2)cc1OC -3.53%, Cc1cc(OCCCCOc2ccc(C#N)cc2)ccc1[N+](=O)[O-] -2.44%, Cc1ccc(-n2c(-c3ccc(Cl)cc3)n[nH]c2=S)cc1 -3.52%, O=S(=O)(c1ccc(Br)cc1)N1CCC(c2nc3ccccc3[nH]2)CC1 -4.39%, COc1ccccc1CCNS(=O)(=O)c1cc2c3c(c1)C(C)C(=O)N3CCC2 (stereo not given) 1.4%, Cc1cc(=O)oc(C)c1C(=O)NCCN(C)Cc1ccccc1 -1.11%, COc1cc(NS(=O)(=O)c2ccc(NC(=O)c3ccc([N+](=O)[O-])cc3)cc2)ncn1 -1.86%, CN(C)/C=C1/C(=O)Nc2ccccc21 -0.22%, COc1ccc(CSc2nnnn2-c2ccc(C(=O)O)cc2)cc1 -2.38%, COc1ccc(CCNC(=O)c2ccc3c(c2)NC(=O)C(N2CCOCC2)S3)cc1OC (stereo not given) 0.07%, N#Cc1c2c(c(-c3ccccc3)[nH]c1=O)CCCC2 -0.97%, O=C(N/N=C/c1cccc([N+](=O)[O-])c1)C1CC(=O)N(c2ccc(Br)cc2)C1 (stereo not given) -1.97%, CC(C)n1c(=O)[nH]c2cc(C(=O)Nc3ccccc3)ccc21 -0.68%, CCCC1=Nc2cc(C(=O)NCCN3CCCC3)ccc2Sc2ccccc21 -3.66%, O=S(=O)(NC1CCCCC1N1CCCCC1)c1ccc(Cl)cc1 (stereo not given) -1.53%, COc1cc(CN2CCCC(C(=O)c3ccc(SC)cc3)C2)cc(Cl)c1O (stereo not given) -0.31%, Cc1ccc2nc(Nc3ccccc3)cc(C)c2c1 0.49%, CCOC(=O)C1(Cc2ccccc2C)CCCN(S(C)(=O)=O)C1 (stereo not given) 2.72%, COc1ccccc1C(=O)NNC(=O)CCN1C(=O)/C(=C\c2ccccc2)SC1=S -3.54%, O=C(CCc1ccccc1)NNC(=O)COc1ccc(Cl)cc1 -4.89%, Cc1occc(=O)c1OCc1ccc(F)cc1 -1.42%, O=C(NNS(=O)(=O)c1ccccc1)c1cnn(-c2ccc(Cl)cc2)c1C(F)(F)F -0.91%, Cc1ccccc1-c1n[nH]c(=S)n1C 2.67%, Cc1ccc(NC(=O)CSc2cccc3cccnc23)c(C)c1 -0.55%, Nc1nc(SCc2cccc(Br)c2)n[nH]1 -2.53%, CNC(=O)c1cc2c(ccc3ccccc32)oc1=N 0.24%, Cn1c(=O)c(Sc2ccc(Cl)cc2)c(O)c2ccccc21 -2.02%, Cc1nc(/N=C(\N)NC(=O)NC2CCCCC2)nc2ccccc12 -2.89%, COC(=O)c1ccc(NC(=O)c2cc3c(CO)cnc(C)c3oc2=Nc2cccc(C(N)=O)c2)cc1 -0.03%, COc1ccc(OCC(=O)NCCS(=O)(=O)N2CCN(c3ccc(F)cc3)CC2)cc1 -1.58%, CCc1cc(C(N)=O)c(NC(=O)c2ccc(OC)cc2)s1 -2.73%, COc1cccc(/C=C2\Sc3ccc(C(=O)NCC4CCCO4)cc3N(C)C2=O)c1 (stereo not given) 2.03%, Cc1cc(C)n2nc(C(=O)NC(C)(C)C)nc2n1 -3.78%, CCOC(=O)CSc1nc2ccc(C)cc2[nH]1 0.26%, CC(C)c1cc(NCc2ccccn2)n2c(nc3ccccc32)c1C#N 3.25%, Cc1ccc2c(C)c(C(=O)N3CCN(c4ccncc4)CC3)oc2c1C 3.45%, Cn1c(C(=O)NCCN2CCc3ccccc3C2)cc2c(=O)[nH]c3ccccc3c21 6.06%, CCCCc1nc2cc(C(=O)NCCc3cnn(C)c3)ccc2o1 1.12%, O=C1N=C(N2CCCC2)S/C1=C\c1cccc(Br)c1 -0.86%, O=C(/C=C/c1cccc(C(F)(F)F)c1)N1CCN(c2ccccn2)CC1 -1.71%, CCCCn1c(SCC(=O)N2CCOCC2)nc2c1c(=O)n(C)c(=O)n2C 1.45%, O=C(Nc1nnc(C2CC2)s1)c1cc(Cl)sc1Cl -3.26%, Cn1c(=O)c2c(nc(N3CCCCCC3)n2CC(=O)c2ccc(Br)cc2)n(C)c1=O -2.28%, c1ccc(-c2cc(-c3ccccc3)[nH]n2)cc1 -2.1%, Cc1ccccc1C(=O)NC(=S)NC1CC1 -2.76%, COc1ccc(NC(=O)C2CCC(CNS(=O)(=O)c3csc(C(N)=O)c3)CC2)cc1OC (stereo not given) 1.07%, CC1CN(S(=O)(=O)c2ccc(C(=O)Nc3sccc3C(N)=O)cc2)CC(C)O1 (stereo not given) -1.24%, CCC(=O)N1c2ccc(S(=O)(=O)NCc3ccco3)cc2CC1C (stereo not given) -0.12%, Cc1ccccc1-c1n[nH]c(=S)n1/N=C/c1ccc(-c2ccccc2Br)o1 -6.24%, OCCN1CCN(c2nnc(-c3ccccc3)c3ccccc23)CC1 1.21%, Cc1cccc(N(C)C(=O)c2cc3c(=O)[nH]c4ccc(C)cc4c3s2)c1 -1.79%, Cc1cccnc1CC(C)NC(=O)c1cc(COc2cncc(Cl)c2)on1 (stereo not given) -1.87%, Cc1cc(NC(C)C)n2c(nc3ccccc32)c1C#N 6.91%, CCOC(=O)C1CCN(c2ncnc3c2oc2ccc(Br)cc23)CC1 -2.16%, CCCCN(C)CCCNC(=O)c1cc(-c2cccs2)nc2ccccc12 -1.4%, CCc1nc(Nc2ccc3nccnc3c2)c2oc3ccccc3c2n1 6.61%, Fc1ccc(-c2ccc(-c3nn4c(-c5ccco5)nnc4s3)o2)cc1 -1.72%, c1ccc(-c2cc(-c3nnc4sc(-c5ccccn5)nn34)[nH]n2)cc1 6.5%, CCN(CC)CCCNC(=O)COc1ccc2oc3c(c2c1)CCCC3 -0.12%, COc1ccc(/C=N/Nc2nc3ccccc3o2)cc1OC -2.44%, N#Cc1ccc(/C=C2\CCn3c2nc2cc(C(=O)O)ccc2c3=O)cc1 3.37%, Cc1cc(C)c2c(n1)nn1c(-n3ccnc3)cc(C)nc21 5.51%, COc1cccc(CN(C)CC2CCCN(CCc3ccc(Cl)cc3)C2)c1OC (stereo not given) -0.31%, O=C(NCCCN1CCOCC1)c1ccccc1NS(=O)(=O)c1ccc(F)cc1 -1.71%, COc1ccc(N(CC(=O)Nc2cccc3ccccc23)S(C)(=O)=O)c(OC)c1 -2.25%, Cc1[nH][nH]c(=O)c1N=Nc1ccccc1 -4.7%
